From PubChem BioAssay (NCI)
The panel holds about 83,000 compounds, 20% with a hit somewhere; the sample as a whole holds those more often.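 Single-concentration screen, 48 h exposure, 96-well plates. Endpoint: percent growth. Below 10 = active.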 Values without a mark were called inactive. Active and inactive are the calls of the source.

Tests used:
Assay in all cases: NCI-60 one-dose screen, 48 h (100 = growth as untreated, 0 = no growth, -100 = all killed)
NCI-H226 lung = conditions: 10 µM unless noted
NCI-H322M lung = conditions: 10 µM unless noted
NCI-H522 lung = conditions: 10 µM unless noted
SNB-19 CNS = conditions: 10 µM unless noted
U251 CNS = conditions: 10 µM unless noted
EKVX NSCLC = conditions: 10 µM unless noted
TK-10 renal = conditions: 10 µM unless noted
CCRF-CEM leukemia = conditions: 10 µM unless noted
SR leukemia = conditions: 10 µM
RPMI-8226 leukemia = conditions: 10 µM unless noted
SK-OV-3 ovarian = conditions: 10 µM unless noted
HS 578T breast = conditions: 10 µM unless noted
T-47D breast = conditions: 10 µM unless noted
MCF7 breast = conditions: 10 µM unless noted
HCC-2998 colon = conditions: 10 µM unless noted
HOP-62 NSCLC = conditions: 10 µM unless noted
HOP-92 NSCLC = conditions: 10 µM unless noted
IGROV1 ovarian = conditions: 10 µM
BT-549 breast = conditions: 10 µM

| SMILES | growth (NCI-H226 lung) | growth (NCI-H322M lung) | growth (NCI-H522 lung) | growth (SNB-19 CNS) | growth (U251 CNS) | growth (EKVX NSCLC) | growth (TK-10 renal) | growth (CCRF-CEM leukemia) | growth (SR leukemia) | growth (RPMI-8226 leukemia) | growth (SK-OV-3 ovarian) | growth (HS 578T breast) | growth (T-47D breast) | growth (MCF7 breast) | growth (HCC-2998 colon) | growth (HOP-62 NSCLC) | growth (HOP-92 NSCLC) | growth (IGROV1 ovarian) | growth (BT-549 breast) |
| --- | --- | --- | --- | --- | --- | --- | --- | --- | --- | --- | --- | --- | --- | --- | --- | --- | --- | --- | --- |
| CC(C)CCC[C@@H](C)[C@H]1CC[C@H]2[C@@H]3CC=C4C[C@@H](OC(=O)Cc5ccc(N(CCCl)CCCl)cc5)CC[C@]4(C)[C@H]3CC[C@]12C | 94.3% | 214% | 124% | 107% | 109% | 106% | 159% | 120% | 101% | 108% | 114% | 117% | 106% | 99% | -5.75% (active) | – | – | – | – |
| N#CC1c2ccccc2C=CN1C(=O)c1ccc(N(CCCl)CCCl)cc1 (stereo not drawn) | 78.2% | – | 69% | 82.4% | – | 86.8% | 107% | 87% | 86.6% | 69.2% | 97.3% | 99.5% | 65.3% | 83.5% | 101% | 91.1% | 81% | 98.2% | 89.8% |
| CC12CCC(=O)C=C1CCC1C2CCC2(C)C(C(=O)COC(=O)Cc3ccc(N(CCCl)CCCl)cc3)CCC12 (stereo not drawn) | 72.5% | 180% | 81.9% | – | 75.5% | 53.1% | 112% | 26.7% | – | 46.4% | 90% | 82.4% | 89.2% | 70.5% | -28.3% (active) | – | – | – | – |
| O=C(O)c1nn(Cc2ccc(Cl)cc2)c2ccccc12 | 101% | 127% | 96.8% | 96.7% | 100% | – | – | 98.7% | 97.3% | 98.4% | 113% | 105% | 104% | 99.7% | – | – | – | 122% | 122% |
| CNC(=O)Oc1cc(C(C)C)ccc1Sc1ccc(C(C)C)cc1OC(=O)NC | 83.2% | – | 75.7% | 79% | 46.2% | 69.1% | 84.7% | 36.5% | 15.8% | – | – | 67.7% | 77.7% | 58.8% | 104% | 75.9% | 89% | – | 94.2% |
| CC12CCC3C(CC=C4CC(O)CCC43C)C1C/C(=C\N1CCOCC1)C2=O (stereo not drawn) | 93.2% | 113% | 83.3% | 110% | – | 96.1% | 96% | 94.3% | 98.4% | 102% | 111% | 114% | 96% | 92.2% | 114% | – | 91.3% | 119% | 93.1% |
| Cc1cc([N+](=O)[O-])c(Cl)cc1NS(=O)(=O)c1ccccc1 | 64.7% | 85.4% | – | 79.1% | 80.9% | – | 110% | – | 64.3% | 37.3% | 96% | 72.5% | 59.5% | 73.9% | 80.6% | – | -3.58% (active) | 85% | 62.5% |
| C=CCC1(CC)C(=O)NC(=S)NC1=O | 104% | – | 93.5% | 97.1% | 101% | 105% | 111% | 100% | 96.7% | 103% | 97.1% | 102% | 100% | 103% | 96.5% | 97.9% | 80.6% | 107% | 106% |
| O=C(CCF)c1ccc(O)cc1 | 105% | 101% | 87.6% | – | 106% | 99.3% | 106% | 95% | 96% | 97.5% | 103% | – | 102% | – | 108% | – | 100% | 100% | 110% |
| COc1cc(C2=NN(c3ccccc3)C(c3sc(N(CCCl)CCCl)nc3Cl)C2)cc(OC)c1OC (stereo not drawn) | 81.8% | 91.4% | 69.1% | 86.4% | 85.6% | 78.9% | 102% | 87.9% | 84.2% | – | 77.7% | 85.8% | 68.7% | – | 99.9% | – | – | 106% | 95.4% |
| O=[N+]([O-])c1ccc2cnn(CSP(=S)(c3ccccc3)c3ccccc3)c2c1 | 77.4% | 92.9% | – | 88.6% | 74.1% | – | – | 45.9% | 9.77% (active) | 52.3% | – | – | 69.5% | 26.8% | – | – | 65.7% | 67.5% | – |
| CC(=O)[O][Hg][c]1ccccc1 | – | 40.1% | -32.8% (active) | -26.6% (active) | – | -35.7% (active) | -94.7% (active) | 0.0979% (active) | -31.3% (active) | – | -5.18% (active) | 16.4% | -42.1% (active) | -75.2% (active) | – | -87.9% (active) | -94.7% (active) | -55.1% (active) | -96.7% (active) |
| COc1ccc(C2=NN(c3ccccc3)C(c3sc(N(CCCl)CCCl)nc3Cl)C2)cc1 (stereo not drawn) | – | 92.7% | 71% | 93.5% | 94.4% | 86% | 117% | 86.1% | 86.1% | – | – | 80.9% | 69.5% | – | 107% | 80.1% | – | 121% | 108% |
| N#CC(C#N)=Cc1ccc2ccccc2c1 | 106% | – | 96.7% | – | 104% | 121% | 111% | 93.3% | – | 90.3% | 104% | – | 110% | 103% | – | 113% | 95.1% | – | 100% |
| CC(C)(C)[Si](C)(C)OC1[C@@H](O[Si](C)(C)C(C)(C)C)[C@@H](CNC(=O)NC(=O)CF)O[C@H]1n1cnc2c(NC(=O)Nc3ccccc3)ncnc21 (stereo partly drawn) | – | 104% | – | – | 56.6% | – | – | 4.8% (active) | -22.6% (active) | 24.6% | – | 29.5% | 71.9% | 19% | – | 87.1% | 48.5% | 72.9% | 68.9% |
| COc1ccccc1N1CCN(CCc2c[nH]c3cc4c(cc23)OCO4)CC1 | – | 72.1% | 72% | 79.6% | 85.4% | 77.7% | 89.7% | 75.4% | – | 47.1% | 104% | 69.5% | 83.1% | 78.7% | 92.6% | 63.2% | -8.6% (active) | -33.9% (active) | – |
| S=P(Nc1ccccc1)(Nc1ccccc1)c1ccccc1 | – | 107% | – | 85.3% | 92.1% | 90% | – | 95.3% | – | – | 108% | 107% | 87.5% | 109% | 93.6% | 90.7% | 84.1% | 101% | 101% |
| NC(=O)SCC(=O)Nc1ccc([As](=O)(O)O)cc1 | – | 123% | -9.01% (active) | 92.8% | 44.4% | 111% | – | 59.3% | – | 84% | 135% | 82.3% | 112% | 75.3% | – | 136% | – | 65.5% | 92% |
| ClCCN(CCCl)C(c1ccccc1)c1ccc(Cl)cc1 (stereo not drawn) | 75.4% | – | 65% | – | 82.6% | 102% | 81.1% | 15.3% | 5.67% (active) | 42.1% | 109% | – | 103% | – | 68.6% | – | 57.4% | – | 93.7% |
| C/C1=C/C(=O)O[C@@H]2C[C@@H](CC[C@H](C)/C=C\C=C\CC1)O[C@@](OCCc1ccccc1)([C@@H]1CSC(=O)N1)C2 | – | 27.8% | 7.26% (active) | 21.5% | – | 1.32% (active) | -68.1% (active) | 21.2% | – | 46.7% | – | -2.84% (active) | 61% | – | 55.9% | -15.8% (active) | -58.9% (active) | -55.8% (active) | -43% (active) |
| OC1CCCCC1N1CCC(c2ccccc2)CC1 (stereo not drawn) | 114% | – | – | 117% | 105% | 104% | – | 99.2% | 94% | 107% | 104% | 108% | 96.8% | – | 93.2% | – | – | 112% | 97.6% |
